Parameters in all cases: scale not given: direction of the effect not stated beside the values
The target in experiment [1] is Protein translocase subunit SecA (Escherichia coli (strain K12)) (UniProt P10408). Kind of experiment: Assay to Identify E. coli SecA ATPase Inhibitors. It counts as functional. As to conditions: 30 µM.
Experiment [2] has as its target T1, Ubiquitin-activating enzyme e1, putative (Leishmania donovani (strain BPK282A1)) (UniProt E9BSI1).
T1 sequence (whole entry): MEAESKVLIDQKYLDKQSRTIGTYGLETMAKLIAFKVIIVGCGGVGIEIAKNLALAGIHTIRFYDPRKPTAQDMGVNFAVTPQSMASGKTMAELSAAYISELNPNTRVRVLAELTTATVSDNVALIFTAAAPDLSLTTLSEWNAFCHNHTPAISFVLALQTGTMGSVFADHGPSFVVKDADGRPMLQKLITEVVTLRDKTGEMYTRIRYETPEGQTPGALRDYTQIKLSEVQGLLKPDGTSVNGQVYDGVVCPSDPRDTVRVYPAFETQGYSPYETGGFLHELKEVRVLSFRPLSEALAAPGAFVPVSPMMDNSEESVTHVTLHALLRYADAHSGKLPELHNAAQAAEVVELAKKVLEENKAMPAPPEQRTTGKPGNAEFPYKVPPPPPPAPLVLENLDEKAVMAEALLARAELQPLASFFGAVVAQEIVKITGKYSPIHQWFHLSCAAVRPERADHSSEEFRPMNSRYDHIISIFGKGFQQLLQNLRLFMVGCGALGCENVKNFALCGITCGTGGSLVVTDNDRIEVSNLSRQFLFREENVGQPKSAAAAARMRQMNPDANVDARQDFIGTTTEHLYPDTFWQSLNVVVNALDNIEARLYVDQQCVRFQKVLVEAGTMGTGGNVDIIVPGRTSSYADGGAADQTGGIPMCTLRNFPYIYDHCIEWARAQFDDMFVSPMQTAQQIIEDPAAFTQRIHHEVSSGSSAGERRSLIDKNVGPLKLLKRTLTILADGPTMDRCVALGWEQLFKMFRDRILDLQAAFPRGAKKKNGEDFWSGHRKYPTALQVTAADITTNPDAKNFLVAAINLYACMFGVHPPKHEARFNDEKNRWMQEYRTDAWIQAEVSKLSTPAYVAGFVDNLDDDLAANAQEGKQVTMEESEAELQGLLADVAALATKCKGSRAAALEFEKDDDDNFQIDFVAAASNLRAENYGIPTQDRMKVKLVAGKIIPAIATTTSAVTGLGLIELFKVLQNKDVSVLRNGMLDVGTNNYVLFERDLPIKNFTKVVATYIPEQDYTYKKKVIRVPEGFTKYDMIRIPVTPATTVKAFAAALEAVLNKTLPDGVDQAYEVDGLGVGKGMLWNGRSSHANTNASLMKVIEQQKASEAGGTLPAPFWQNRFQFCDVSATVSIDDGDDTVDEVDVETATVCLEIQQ
The experiment can be described thus: Leishmania donovani Ubiquitin Activating Enzyme (LdE1). In kind it is functional. As to conditions: 30 µM.

Experiment [3] addresses AMP-activated protein kinase, AMPK (Homo sapiens) (UniProt P54646+O43741+P54619+Q9UGJ0+Q9Y478+Q13131+Q9UGI9). The experiment can be described thus: AMP-dependent Kinase enzyme assay. An in vitro enzyme assay that detects ADP turnover that is directly proportional to AMPK activity. This uses naive AMPK that is activated during the assay with MK-8722. In kind it is functional. As to conditions: 30 µM.

The target in experiment [4] is Sialic acid-binding Ig-like lectin 9 (Homo sapiens) (UniProt Q9Y336). Kind of experiment: Hs-Siglec9 ALPHAscreen SOP 20170721. As to conditions: 10 µM. In general terms: Bead proximity is the source of the signal in Alpha formats.
Chain of Sialic acid-binding Ig-like lectin 9 (Homo sapiens) (Q9Y336 whole entry): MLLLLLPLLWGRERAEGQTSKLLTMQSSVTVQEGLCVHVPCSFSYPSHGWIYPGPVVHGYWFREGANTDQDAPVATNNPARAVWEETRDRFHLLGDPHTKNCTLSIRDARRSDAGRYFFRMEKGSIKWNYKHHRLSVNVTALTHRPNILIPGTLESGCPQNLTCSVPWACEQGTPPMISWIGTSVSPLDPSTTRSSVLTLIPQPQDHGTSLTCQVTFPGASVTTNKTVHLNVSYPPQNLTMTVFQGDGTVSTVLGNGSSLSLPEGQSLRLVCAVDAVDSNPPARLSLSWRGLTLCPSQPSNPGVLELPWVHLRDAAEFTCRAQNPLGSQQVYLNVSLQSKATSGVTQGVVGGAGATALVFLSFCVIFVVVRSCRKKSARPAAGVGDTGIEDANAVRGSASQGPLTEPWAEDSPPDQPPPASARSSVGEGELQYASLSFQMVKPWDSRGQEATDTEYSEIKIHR
The next experiment concerns Trypanosoma cruzi. The experiment can be described thus: Trypanosoma cruzi phosphomannomutase and mannose-1-phosphate guanylyltransferase assay. It counts as functional. As to conditions: 10 µM.
Experiment [5] concerns the target T2, Arginase-2, mitochondrial (Homo sapiens) (UniProt P78540).
T2 sequence (whole entry): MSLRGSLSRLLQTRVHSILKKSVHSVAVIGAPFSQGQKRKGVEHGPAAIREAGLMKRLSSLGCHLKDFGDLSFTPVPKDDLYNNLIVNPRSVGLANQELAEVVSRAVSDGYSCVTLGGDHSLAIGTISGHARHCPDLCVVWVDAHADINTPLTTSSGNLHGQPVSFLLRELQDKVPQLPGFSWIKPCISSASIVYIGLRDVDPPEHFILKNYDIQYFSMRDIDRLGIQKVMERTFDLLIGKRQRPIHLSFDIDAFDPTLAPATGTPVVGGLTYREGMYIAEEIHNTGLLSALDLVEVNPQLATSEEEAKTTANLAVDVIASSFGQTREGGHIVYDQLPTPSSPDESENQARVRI
Kind of experiment: in vitro enzyme assay to detect the production of urea directly proportional to the activity of Arginase II. Also: in the data most compounds retested in dose-response had high values. It counts as functional. As to conditions: 33.3 µM.

For experiment [6], the target named is T3, Proteasome subunit beta (Trypanosoma cruzi) (UniProt O96673).
T3 sequence (whole entry): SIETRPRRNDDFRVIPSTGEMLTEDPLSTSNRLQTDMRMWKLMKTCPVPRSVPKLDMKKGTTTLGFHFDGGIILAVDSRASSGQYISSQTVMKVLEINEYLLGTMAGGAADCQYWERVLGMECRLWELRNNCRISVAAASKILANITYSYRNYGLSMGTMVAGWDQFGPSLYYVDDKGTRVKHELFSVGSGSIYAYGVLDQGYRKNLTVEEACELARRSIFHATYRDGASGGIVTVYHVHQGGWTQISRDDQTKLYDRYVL
The experiment can be described thus: Trypanosoma cruzi proteasome chymotrypsin-like activity (TcProtChymo) assay. Also: in the data most compounds retested in dose-response had high values. In kind it is functional. As to conditions: 9.37 µM.

The species named for the next experiment is Homo sapiens. Kind of experiment: To identify inhibition of the IFN signalling (Jak-Stat) pathway via expression of an eGFP reporter gene under the control of an IFN-stimulated response element (ISRE) containing MxA promoter. It counts as functional. As to conditions: 30 µM. (In general: In a reporter assay the amount or activity of a reporter protein is the signal.)

For experiment [7], the target named is T4, Tyrosyl-tRNA synthetase, putative (Trypanosoma cruzi (strain CL Brener)) (UniProt Q4DSP6).
T4 sequence (whole entry): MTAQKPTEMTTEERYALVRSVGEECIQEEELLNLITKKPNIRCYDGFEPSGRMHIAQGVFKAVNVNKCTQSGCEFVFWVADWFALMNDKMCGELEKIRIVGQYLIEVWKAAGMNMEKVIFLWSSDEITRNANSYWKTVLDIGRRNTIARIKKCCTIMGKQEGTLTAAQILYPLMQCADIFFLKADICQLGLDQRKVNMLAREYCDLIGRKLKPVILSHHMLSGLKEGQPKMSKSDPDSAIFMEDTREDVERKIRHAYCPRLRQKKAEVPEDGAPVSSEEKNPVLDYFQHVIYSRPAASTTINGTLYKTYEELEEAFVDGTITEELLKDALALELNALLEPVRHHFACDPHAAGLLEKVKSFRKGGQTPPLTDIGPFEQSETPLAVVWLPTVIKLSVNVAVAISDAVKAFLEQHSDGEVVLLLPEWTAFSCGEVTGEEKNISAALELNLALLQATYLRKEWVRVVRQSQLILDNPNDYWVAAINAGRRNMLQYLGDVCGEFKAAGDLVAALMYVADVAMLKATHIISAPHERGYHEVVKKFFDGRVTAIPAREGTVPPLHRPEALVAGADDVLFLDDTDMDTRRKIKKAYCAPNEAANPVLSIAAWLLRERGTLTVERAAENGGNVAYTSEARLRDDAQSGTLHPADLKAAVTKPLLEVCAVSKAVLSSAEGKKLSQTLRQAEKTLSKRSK
Kind of experiment: Trypanosoma cruzi tyrosyl tRNA synthetase (TcYRS) _High Tyrosine SOP. Also: in the data most compounds retested in dose-response had high values. It counts as functional. As to conditions: 30 µM.

The target in experiment [8] is T4, Tyrosyl-tRNA synthetase, putative (Trypanosoma cruzi (strain CL Brener)). The experiment can be described thus: Trypanosoma cruzi tyrosyl tRNA synthetase (TcYRS) SOP. In kind it is functional. As to conditions: 30 µM.
The target in experiment [9] is Chromo domain-containing protein 1 (Saccharomyces cerevisiae (strain ATCC 204508 / S288c) (Baker's yeast)) (UniProt P32657). The experiment can be described thus: ScCHD-1 Enzyme Inhibition Assay. Also: in the data most compounds retested in dose-response had high values. It counts as functional. As to conditions: 30 µM.
Chain of Chromo domain-containing protein 1 (Saccharomyces cerevisiae (strain ATCC 204508 / S288c) (Baker's yeast)) (P32657 whole entry, the tested form may be a part): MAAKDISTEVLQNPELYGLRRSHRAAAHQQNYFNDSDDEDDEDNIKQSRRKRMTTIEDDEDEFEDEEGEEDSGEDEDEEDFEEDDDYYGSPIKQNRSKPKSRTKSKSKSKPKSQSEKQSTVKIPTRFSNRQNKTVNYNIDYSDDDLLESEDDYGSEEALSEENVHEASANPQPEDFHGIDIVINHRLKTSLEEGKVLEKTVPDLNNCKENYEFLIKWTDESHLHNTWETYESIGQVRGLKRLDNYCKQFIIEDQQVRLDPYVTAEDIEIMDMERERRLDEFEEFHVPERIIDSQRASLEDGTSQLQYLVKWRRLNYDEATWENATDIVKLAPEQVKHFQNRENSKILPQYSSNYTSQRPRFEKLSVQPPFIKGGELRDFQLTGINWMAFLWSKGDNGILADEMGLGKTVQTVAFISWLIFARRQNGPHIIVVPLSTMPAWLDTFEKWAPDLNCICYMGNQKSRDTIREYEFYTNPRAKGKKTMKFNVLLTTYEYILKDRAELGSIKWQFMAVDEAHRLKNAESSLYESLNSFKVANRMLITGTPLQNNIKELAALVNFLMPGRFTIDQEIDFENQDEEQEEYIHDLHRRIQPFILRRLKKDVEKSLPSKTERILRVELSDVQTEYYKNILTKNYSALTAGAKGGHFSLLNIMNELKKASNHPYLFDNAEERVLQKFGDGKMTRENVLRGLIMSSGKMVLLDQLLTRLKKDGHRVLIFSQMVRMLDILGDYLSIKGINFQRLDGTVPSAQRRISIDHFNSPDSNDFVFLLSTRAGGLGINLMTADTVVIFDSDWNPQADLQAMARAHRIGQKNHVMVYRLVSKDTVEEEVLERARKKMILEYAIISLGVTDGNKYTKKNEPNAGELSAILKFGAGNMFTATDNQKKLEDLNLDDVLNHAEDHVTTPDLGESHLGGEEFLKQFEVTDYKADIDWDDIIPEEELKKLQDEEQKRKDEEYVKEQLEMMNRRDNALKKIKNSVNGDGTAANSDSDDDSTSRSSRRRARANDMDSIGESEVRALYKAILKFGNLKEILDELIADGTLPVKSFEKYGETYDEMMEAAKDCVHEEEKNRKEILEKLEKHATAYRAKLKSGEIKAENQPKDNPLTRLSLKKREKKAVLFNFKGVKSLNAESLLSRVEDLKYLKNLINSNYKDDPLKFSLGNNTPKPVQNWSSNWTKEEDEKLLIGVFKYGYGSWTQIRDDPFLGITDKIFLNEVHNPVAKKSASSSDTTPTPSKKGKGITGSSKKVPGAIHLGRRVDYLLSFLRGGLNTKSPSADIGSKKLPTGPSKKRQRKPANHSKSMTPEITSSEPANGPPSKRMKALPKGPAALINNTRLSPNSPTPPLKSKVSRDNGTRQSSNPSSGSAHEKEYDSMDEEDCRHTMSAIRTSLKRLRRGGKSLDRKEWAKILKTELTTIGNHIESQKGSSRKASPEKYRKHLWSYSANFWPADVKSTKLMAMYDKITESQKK

For some of these results: Potency and affinity values are given separately.

Our source for the Percent Effect values is ChEMBL document CHEMBL3988442, “University of Dundee, Small-Polar-MMV Screening Library” (2021).

Chain of Protein translocase subunit SecA (Escherichia coli (strain K12)) (P10408 whole entry): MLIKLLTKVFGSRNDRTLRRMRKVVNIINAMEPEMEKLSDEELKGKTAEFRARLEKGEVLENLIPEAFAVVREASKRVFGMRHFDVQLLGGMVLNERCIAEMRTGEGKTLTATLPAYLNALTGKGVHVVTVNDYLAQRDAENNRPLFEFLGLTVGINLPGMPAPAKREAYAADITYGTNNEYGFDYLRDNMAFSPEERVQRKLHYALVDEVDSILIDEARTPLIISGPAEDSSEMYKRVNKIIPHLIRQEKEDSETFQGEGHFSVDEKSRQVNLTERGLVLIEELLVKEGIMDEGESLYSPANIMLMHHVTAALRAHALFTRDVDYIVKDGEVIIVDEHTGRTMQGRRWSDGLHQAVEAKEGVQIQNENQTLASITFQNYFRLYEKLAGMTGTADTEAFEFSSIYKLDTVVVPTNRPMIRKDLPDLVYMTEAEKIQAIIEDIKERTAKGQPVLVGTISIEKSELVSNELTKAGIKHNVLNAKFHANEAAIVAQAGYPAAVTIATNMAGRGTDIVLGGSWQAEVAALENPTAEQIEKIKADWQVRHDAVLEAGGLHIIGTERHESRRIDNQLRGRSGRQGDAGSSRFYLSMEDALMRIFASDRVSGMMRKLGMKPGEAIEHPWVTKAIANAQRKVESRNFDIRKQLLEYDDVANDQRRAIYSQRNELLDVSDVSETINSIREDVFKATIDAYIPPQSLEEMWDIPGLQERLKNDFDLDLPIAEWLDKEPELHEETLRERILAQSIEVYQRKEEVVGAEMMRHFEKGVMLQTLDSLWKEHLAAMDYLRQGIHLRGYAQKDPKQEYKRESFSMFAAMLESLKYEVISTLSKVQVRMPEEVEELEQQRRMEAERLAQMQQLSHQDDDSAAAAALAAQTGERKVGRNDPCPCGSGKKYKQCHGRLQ

On to `COc1c(C)cnc(CN2CCC(N(C)C(C)C(N)=O)CC2)c1C` (stereo unspecified), for which the Percent Effect in experiment [1] was -2.36%; in experiment [2], 13%; in experiment [3], 3.82%; in experiment [4] it was -8.74%; in the experiment on Trypanosoma cruzi, -3.56%; in [5], -0.712%. Besides, the Percent Effect was 8.95% in experiment [6]; 42.8% in the experiment listed under Homo sapiens; 8.74% in experiment [7]; 14.6% in experiment [8]; -7.36% in experiment [9].

For the compound `CC(NC(=O)c1nc(=O)[nH][nH]1)c1ccc(OCC2CC2)c(F)c1` (stereo unspecified), the Percent Effect was -5.77% in experiment [1]; 10.5% in experiment [2]; -0.945% in experiment [3]; -1.85% in experiment [4]; 4.58% in the experiment with Trypanosoma cruzi; -3.55% in experiment [5]. Further, the Percent Effect in experiment [6] was 4.7%; in the experiment filed under Homo sapiens it was 4.1%; in experiment [7] it was 5.32%; in [8] it was 10.4%; in experiment [9] it was -13.1%.

In the case of `Cn1cnc2c1C(COCC1CCOCC1)CN(C1CCOCC1)C2` (stereo unspecified), the Percent Effect was -3.42% in experiment [1]; 13.3% in [2]; 10.9% in experiment [3]; 4.02% in [4]; -2.76% in the experiment with Trypanosoma cruzi; 3.96% in experiment [5]. In addition, the Percent Effect in experiment [6] was 6.96%; in the experiment filed under Homo sapiens, -11.2%; in experiment [7], 5.32%; in experiment [8], 11.5%; in experiment [9], -4.46%.

Take `O=C(NCc1ccc(F)cc1)N1CCC(C2OCCO2)CC1`: the Percent Effect was -3.74% in experiment [1]; 7.89% in [2]; 6.23% in experiment [3]; 6.03% in experiment [4]; -1.66% with Trypanosoma cruzi; -8.28% in experiment [5]. Besides, the Percent Effect in experiment [6] was 12.4%; in the experiment filed under Homo sapiens, 13.8%; in [7], 6.38%; in [8] it was 13%; in experiment [9], -4.56%.

Turning to `O=C(CCCOCc1ccccc1)N1CCCC1c1ccccn1` (stereo unspecified), the Percent Effect is -2.89% in experiment [1]; 0% in [2]; -0.0464% in experiment [3]; -0.638% in experiment [4]; 2.55% with Trypanosoma cruzi; 7.99% in experiment [5]. For the same compound, the Percent Effect is 5% in experiment [6]; -30.4% in the experiment listed under Homo sapiens; 0.493% in experiment [7]; 3.8% in experiment [8]; -2.69% in experiment [9].

Turning to `Cc1cc(N2CCCC2c2cnccn2)ncn1` (stereo unspecified), the Percent Effect is -2.62% in experiment [1]; 6.76% in experiment [2]; 8.11% in experiment [3]; 0.00484% in experiment [4]; -2.37% in the experiment on Trypanosoma cruzi; 0.696% in [5]. The Percent Effect in experiment [6] is 7.02%; in the experiment listed under Homo sapiens, 5.1%; in experiment [7], 8.6%; in experiment [8] it was 14.3%; in experiment [9] it was -2.99%.

In the case of `CSc1ncccc1C(=O)N1C[C@H]2CC[C@@H]1CN(c1cnccn1)C2`, the Percent Effect was -6.82% in experiment [1]; 7.79% in experiment [2]; 4.77% in experiment [3]; 7.96% in experiment [4]; -3.44% in the experiment on Trypanosoma cruzi; -29% in experiment [5]. The Percent Effect is 10.5% in experiment [6]; -1.66% in the experiment filed under Homo sapiens; 5.38% in experiment [7]; 8.64% in experiment [8]; 0.924% in [9].

For `CC1CN(CC(=O)Nc2nncs2)CCN1Cc1nccn1C` (stereo unspecified), the Percent Effect in experiment [1] is -6.24%; in experiment [2], 8.11%; in experiment [3] it was -5.38%; in [4], -3.66%; in the experiment on Trypanosoma cruzi it was -2.69%; in experiment [5] it was 0.924%. The Percent Effect in experiment [6] came to 4.67%; in the experiment filed under Homo sapiens it was 12%; in experiment [7], 4.95%; in [8], 6.1%; in experiment [9] it was 8.11%.

With `Cn1c(Cn2cccn2)nnc1C1CCN(Cc2cccnc2N)CC1`, the Percent Effect in [1] is -8.22%; in experiment [2] it was 1.39%; in [3], -1.91%; in experiment [4] it was -4.65%; in the experiment on Trypanosoma cruzi it was -3.4%; in [5], 0.883%. The Percent Effect in [6] was 3.86%; in the experiment filed under Homo sapiens, 12.7%; in [7], -1.05%; in experiment [8], 0%; in experiment [9], 0.423%.

As to `COc1ccccc1C(=O)N1Cc2cc(C)ccc2OCC1CN(C)C` (stereo unspecified), the Percent Effect in experiment [1] is -0.165%; in experiment [2] it was 6.76%; in experiment [3], 11.3%; in [4] it was -7.4%; in the experiment on Trypanosoma cruzi, -7.91%; in experiment [5] it was -1.62%. Moreover, the Percent Effect is 14.5% in [6]; 14.6% in the experiment listed under Homo sapiens; 2.15% in [7]; 3.9% in experiment [8]; -11.2% in [9].

In the case of `O=C(CC1CC1)NCc1cc(=O)n2c(n1)CN(Cc1ccoc1)CCC2`, the Percent Effect in experiment [1] was -2.92%; in experiment [2], -11%; in experiment [3] it was -1.08%; in experiment [4], 0.919%; in the experiment on Trypanosoma cruzi it was 7.34%; in [5], -1.2%. For the same compound, the Percent Effect in [6] is 18.9%; in the experiment listed under Homo sapiens it was 4.85%; in experiment [7], 3.12%; in [8], 6.17%; in [9], -3.77%.
